Measured values: PubChem BioAssay AID1240 (Sanford-Burnham Center for Chemical Genomics, 2008)
Hit rate of the full screen: of about 50,000 compounds, about 800 (1.6%) showed an effect of 50% or more. The list comes from a sample in which strong results are over-represented; it also holds similar structures and randomly drawn compounds.

molecular target: Bcl-2-like protein 10 (Homo sapiens) (UniProt Q9HD36); assay: Phenotype converters, Bcl-B/TR3 peptide binding displacement, primary biochemical FP (AID 1240); conditions: GST-Bcl-B / FITC-TR3 peptide fluorescence polarization; stronger effect = higher value; compound at 3.75 mg/L;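 further: 0% = Bcl-B with tracer peptide and DMSO and 100% = tracer peptide lacking Bcl-B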
Sequence (Q9HD36 whole entry, looked up): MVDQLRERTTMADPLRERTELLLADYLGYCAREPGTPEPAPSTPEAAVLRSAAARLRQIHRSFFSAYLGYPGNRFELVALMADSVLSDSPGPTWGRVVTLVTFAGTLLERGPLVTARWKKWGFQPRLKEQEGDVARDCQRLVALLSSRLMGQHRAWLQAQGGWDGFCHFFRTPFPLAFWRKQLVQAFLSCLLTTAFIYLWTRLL

First: CCOC(=O)C1=CN(c2ccc(OCC)cc2)C=C(C(=O)OCC)C1c1ccccc1F
Second: CCOc1ccc(-c2cc(OCC)c3c(C)oc(C)c3c(=[O+]CC)c2)cc1
The displacement of the first is lower: -12.6% for the first, 2.4% for the second.

First: CC(=O)OC(c1c(F)c(F)c(F)c(F)c1F)c1c(F)c(F)c(F)c(F)c1F
Second: COc1ccc(-c2cc(C(F)(F)F)n3nc(C(N)=O)c(Cl)c3n2)cc1OC
The displacement of the first is lower: 3% for the first, 33.4% for the second.

First: C=CCN1C(=O)/C(=C\c2ccc(O)cc2)C(=O)NC1=S
Second: CCN1C(=O)/C(=C\c2ccc(Br)cc2)SC1=S
The displacement of the first is lower: -14.8% for the first, 7.1% for the second.

First: O=C(N/N=C/c1ccc(Cl)cc1)c1ccc(O)cc1
Second: COc1ccc(C(=O)Nc2ccc(N(C)C)cc2)cc1
The displacement of the first is lower: -1.1% for the first, 6% for the second.

Going from `O=C(/C=C/c1ccccc1)C1=C(O)C(=O)N(c2ccccc2)C1c1ccccc1F` (centres undefined) to `O=C(/C=C/c1ccccc1)C1=C(O)C(=O)N(c2ccccn2)C1c1ccccc1F` (centres undefined), the displacement rises from 2% to 93.5%.

Going from `O=C(O)CCCCCN1C(=O)C(O)=C(C(=O)/C=C/c2ccccc2)C1c1ccccc1F` (centres undefined) to `CN(C)c1ccc(C2/C(=C(\O)c3ccc(F)cc3)C(=O)C(=O)N2CCCCCC(=O)O)cc1` (centres undefined), the displacement rises from 1.5% to 9.1%.

First: Cc1ccccc1NC(=O)CN(c1ccc(Oc2ccccc2)cc1)S(C)(=O)=O
Second: Cc1ccccc1NC(=O)c1ccc(C)c(S(=O)(=O)NCc2ccccc2)c1
The displacement of the first is higher: 1.7% for the first, -9.5% for the second.

Compared with `CC(C)c1nnc(NC(=O)Nc2ccc(Cl)c(Cl)c2)s1`, `CC(C)Cc1nnc(NC(=O)Nc2ccc(Cl)c(Cl)c2)s1` is lower in displacement: 98.2% for the first, 3.9% for the second.

First: CC(C)c1nnc(NC(=O)Nc2ccc(Cl)cc2)s1
Second: O=C(Cc1ccc(Cl)cc1)Nc1ccc2c(c1)OCCO2
The displacement of the first is higher: 2.3% for the first, 0.4% for the second.

Going from `FC(F)(F)c1nc2ccccc2n1CC#CCn1c(C(F)(F)F)nc2ccccc21` to `COc1ccc(-c2cc(C(F)(F)F)n3nc(C(=O)NCCCn4ccnc4)c(Cl)c3n2)cc1`, the displacement rises from -1.1% to 105%.

Compared with `Cc1ccc(NC(=O)/C(=C/c2ccccc2)c2ccccc2)cc1C`, `Cc1nc(-c2ccccc2)sc1C(=O)Nc1cccc2ccccc12` is higher in displacement: 12.1% for the first, 13.1% for the second.

Compared with `O=C(Nc1nc2ccc(Br)cc2s1)c1cccs1`, `COc1ccc(C(=O)Nn2cc3cc([N+](=O)[O-])ccc3n2)cc1` is lower in displacement: -3.7% for the first, -9.5% for the second.

Compared with `CSc1nc2sc3c(c2c(=O)[nH]1)CCN(Cc1ccccc1)C3`, `CSc1nc2sc3c(c2c(=O)n1Cc1ccccc1)CCN(C)C3` is lower in displacement: 81% for the first, -6.8% for the second.

Going from `Nc1nc(SCc2ccc(Cl)cc2)nc2sc3c(c12)CCN(Cc1ccccc1)C3` to `Nc1sc(=S)nc2sc3c(c12)CCN(Cc1ccccc1)C3`, the displacement rises from 16.8% to 74%.

Compared with `N#Cc1c(N)sc2c1CCN(Cc1ccccc1)C2`, `O=[N+]([O-])c1ccc2oc(-c3ccccc3)nc2c1` is higher in displacement: 3.4% for the first, 5% for the second.

Compared with `CSc1nc2sc3c(c2c(=O)[nH]1)CCCC3`, `O=C(Nc1ncc(Cc2ccc(F)cc2)s1)C1CCCO1` (centres undefined) is higher in displacement: 6.2% for the first, 15.4% for the second.

Going from `Cc1cccc(C(=O)O/N=C(\N)c2ccc(Br)cc2)c1` to `CCCCOC(=O)c1ccc(NC(=O)COc2ccc3c(C)cc(=O)oc3c2)cc1`, the displacement rises from -0.6% to 28.5%.

First: COc1ccc(-c2occ(C(=O)O)c2C(=O)O)cc1
Second: COc1ccc(-c2cc(C(F)(F)F)n3nc(C(=O)O)c(Cl)c3n2)cc1
The displacement of the first is lower: 0.2% for the first, 3.2% for the second.

First: O=C1CC(N2CCN(c3ccccc3)CC2)C(=O)N1c1ccc(I)cc1 (centres undefined)
Second: CCC12C(=O)C(CC)(C(c3ccccc3)=C1c1ccccc1)C1C(=O)N(c3ccccc3[N+](=O)[O-])C(=O)C12 (centres undefined)
The displacement of the first is lower: -0.8% for the first, 2% for the second.

Going from `CCOc1cccc(=O)c2c(C)oc(C)c12` to `CCOc1cccc(=[O+]CC)c2c(C)oc(C)c12`, the displacement rises from 16.8% to 154%.

Compared with `CNC(=O)COc1ccc(C23CC4CC(CC(C4)C2)C3)cc1`, `CCCCOC(=O)c1cccc(NC(=O)COc2ccc3c(C)cc(=O)oc3c2)c1` is lower in displacement: 1.4% for the first, -41.8% for the second.

First: O=C(CSc1n[nH]c(=O)[nH]c1=O)c1ccc(Cl)cc1
Second: Cc1ccc(-n2cc(C=C3C(=O)NC(=O)NC3=O)cn2)cc1C
The displacement of the first is lower: -6.1% for the first, 110% for the second.

First: COc1cc(C=O)ccc1Oc1ccc([N+](=O)[O-])cc1
Second: Cc1cccc([N+](=O)[O-])c1N=Cc1ccc(N(C)C)cc1
The displacement of the first is higher: 5% for the first, -4.5% for the second.

First: Cc1ccc(-n2c(C)cc(/C=C3\NC(=O)NC3=O)c2C)cc1C
Second: Cc1ccc(-n2cc(/C=c3\sc4nc5cc(C)c(C)cc5n4c3=O)cn2)cc1C
The displacement of the first is higher: 11.1% for the first, -8.9% for the second.

First: COc1sc(SC)cc1/C=N/NC(=O)C(NC(=O)c1ccccc1)c1n[nH]c(=O)c2ccccc12 (centres undefined)
Second: COCCOC(=O)c1ccc(NC(=O)COc2ccc3c(C)cc(=O)oc3c2)cc1
The displacement of the first is lower: -7.7% for the first, 90.3% for the second.

Going from `COc1ccc(-c2cc(C(F)(F)F)n3nc(C(=O)NCCN4CCOCC4)c(Cl)c3n2)cc1` to `COCCNC(=O)c1nn2c(C(F)(F)F)cc(-c3ccc(OC)cc3)nc2c1Cl`, the displacement rises from -10.2% to -2.4%.

Compared with `COCCNC(=O)c1nn2c(C(F)(F)F)cc(-c3ccc(OC)c(OC)c3)nc2c1Cl`, `COc1ccc(N(CC(=O)NC2CCCCC2)S(=O)(=O)c2ccccc2)cc1Cl` is lower in displacement: 155% for the first, 7.2% for the second.
